Measurements: publication PMC7862700, “An all-to-all approach to the identification of sequence-specific readers for epigenetic DNA modifications on cytosine”

Assays:
Assay in all cases: DAPPL (digital affinity profiling via proximity ligation, sequencing); 10 mM Tris-HCl pH 7.5, 50 mM NaCl, 1 mM DTT, 4% glycerol, room temperature, 30 min; GST-TFs on glutathione beads, 16-mer random dsDNA library, 0.1% formaldehyde crosslink after washing; high values mean tight binding
[1] = target: T1, FLI1 (Homo sapiens, UniProt Q01543 1-452); conditions: protein: recombinant; tags: N-terminal GST; dsDNA, one strand shown
T1 sequence: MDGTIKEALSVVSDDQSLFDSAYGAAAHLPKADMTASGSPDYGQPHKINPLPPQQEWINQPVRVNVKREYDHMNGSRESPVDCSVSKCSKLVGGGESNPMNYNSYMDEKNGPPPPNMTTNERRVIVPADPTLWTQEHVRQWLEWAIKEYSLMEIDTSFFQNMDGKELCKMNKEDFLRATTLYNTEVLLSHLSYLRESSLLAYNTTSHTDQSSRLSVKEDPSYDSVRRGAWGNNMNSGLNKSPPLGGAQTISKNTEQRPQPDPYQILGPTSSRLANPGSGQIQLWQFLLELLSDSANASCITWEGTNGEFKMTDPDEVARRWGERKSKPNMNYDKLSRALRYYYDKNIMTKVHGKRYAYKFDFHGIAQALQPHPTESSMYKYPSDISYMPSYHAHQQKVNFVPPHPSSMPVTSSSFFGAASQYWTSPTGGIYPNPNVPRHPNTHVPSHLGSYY
In short: (§1)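 Binding signal is given per hexamer as its read frequency for a factor divided by its frequency in the tag-only sample. GST-fused human transcription factors were expressed in yeast, captured on glutathione beads, barcoded with DNA and pooled with that sample, then incubated with 200 nmole of a 16-mer random double-stranded DNA library in Tris/NaCl/DTT/glycerol buffer for 30 min at room temperature. The pools were then washed, crosslinked, proximity-ligated, amplified by PCR and sequenced on an Illumina NextSeq500.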

[2] = target: T2, ELK1 (Homo sapiens, UniProt P19419 1-428); conditions: protein: recombinant; tags: N-terminal GST; dsDNA, one strand shown
T2 sequence: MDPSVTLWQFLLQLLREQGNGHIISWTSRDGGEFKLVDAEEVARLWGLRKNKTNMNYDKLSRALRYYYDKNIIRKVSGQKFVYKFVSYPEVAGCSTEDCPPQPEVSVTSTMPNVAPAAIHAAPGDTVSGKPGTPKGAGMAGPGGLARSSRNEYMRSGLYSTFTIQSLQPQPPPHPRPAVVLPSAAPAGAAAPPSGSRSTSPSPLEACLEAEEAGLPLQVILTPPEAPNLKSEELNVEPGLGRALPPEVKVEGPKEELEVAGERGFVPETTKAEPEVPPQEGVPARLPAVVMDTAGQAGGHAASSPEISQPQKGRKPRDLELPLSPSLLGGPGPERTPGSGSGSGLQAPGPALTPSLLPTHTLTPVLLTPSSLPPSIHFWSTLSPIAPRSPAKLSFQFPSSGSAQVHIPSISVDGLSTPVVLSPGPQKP
In short: as §1

[3] = target: T3, GABPA (Homo sapiens, UniProt Q06546 1-454); conditions: protein: recombinant; tags: N-terminal GST; dsDNA, one strand shown
T3 sequence: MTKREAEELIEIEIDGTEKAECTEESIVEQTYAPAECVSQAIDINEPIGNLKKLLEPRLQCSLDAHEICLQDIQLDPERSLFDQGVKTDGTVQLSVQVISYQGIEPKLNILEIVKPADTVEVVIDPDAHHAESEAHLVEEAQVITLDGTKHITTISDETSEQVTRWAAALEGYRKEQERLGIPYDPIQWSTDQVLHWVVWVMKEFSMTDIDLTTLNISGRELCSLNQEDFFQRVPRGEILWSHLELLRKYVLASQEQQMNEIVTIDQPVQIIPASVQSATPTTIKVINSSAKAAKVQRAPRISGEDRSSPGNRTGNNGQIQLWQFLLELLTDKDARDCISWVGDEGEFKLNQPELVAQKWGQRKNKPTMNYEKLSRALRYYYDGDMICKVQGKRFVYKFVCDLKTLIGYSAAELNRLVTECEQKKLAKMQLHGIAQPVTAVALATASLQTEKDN
In short: as §1

[4] = target: T4, ERG (Homo sapiens, UniProt P11308 1-479); conditions: protein: recombinant; tags: N-terminal GST; dsDNA, one strand shown
T4 sequence: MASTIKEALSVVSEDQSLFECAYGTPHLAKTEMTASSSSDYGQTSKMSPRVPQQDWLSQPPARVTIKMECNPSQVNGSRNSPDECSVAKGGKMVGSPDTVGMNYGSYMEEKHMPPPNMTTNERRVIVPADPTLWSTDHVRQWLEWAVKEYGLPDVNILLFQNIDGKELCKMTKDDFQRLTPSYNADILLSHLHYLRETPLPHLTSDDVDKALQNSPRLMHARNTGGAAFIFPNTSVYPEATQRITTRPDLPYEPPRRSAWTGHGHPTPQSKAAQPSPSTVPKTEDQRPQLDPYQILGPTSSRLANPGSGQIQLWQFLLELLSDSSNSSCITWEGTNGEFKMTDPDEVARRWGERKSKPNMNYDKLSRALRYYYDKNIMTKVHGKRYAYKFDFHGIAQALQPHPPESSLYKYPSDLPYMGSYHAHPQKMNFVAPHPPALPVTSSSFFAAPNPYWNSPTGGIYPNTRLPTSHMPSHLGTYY
In short: as §1

[5] = target: ELF1 (Homo sapiens, UniProt P32519 1-619); conditions: protein: recombinant; tags: N-terminal GST; dsDNA, one strand shown
In short: as §1

[6] = target: T5, EHF (Homo sapiens, UniProt Q9NZC4 1-300); conditions: protein: recombinant; tags: N-terminal GST; dsDNA, one strand shown
T5 sequence: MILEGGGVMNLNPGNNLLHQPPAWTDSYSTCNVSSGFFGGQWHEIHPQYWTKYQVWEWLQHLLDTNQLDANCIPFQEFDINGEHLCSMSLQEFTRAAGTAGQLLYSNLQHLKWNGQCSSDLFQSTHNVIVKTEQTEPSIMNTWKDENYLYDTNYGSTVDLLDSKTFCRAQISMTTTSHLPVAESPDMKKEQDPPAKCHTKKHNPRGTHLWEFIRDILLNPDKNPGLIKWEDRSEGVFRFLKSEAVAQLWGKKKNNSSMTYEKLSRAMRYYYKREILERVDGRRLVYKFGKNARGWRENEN
In short: as §1

[7] = target: SPI1 (Homo sapiens, UniProt P17947 1-270); conditions: protein: recombinant; tags: N-terminal GST; dsDNA, one strand shown
In short: as §1

[8] = target: SPIB (Homo sapiens, UniProt Q01892 1-262); conditions: protein: recombinant; tags: N-terminal GST; dsDNA, one strand shown
In short: as §1

[9] = target: T6, ELK3 (Homo sapiens, UniProt P41970 1-407); conditions: protein: recombinant; tags: N-terminal GST; dsDNA, one strand shown
T6 sequence: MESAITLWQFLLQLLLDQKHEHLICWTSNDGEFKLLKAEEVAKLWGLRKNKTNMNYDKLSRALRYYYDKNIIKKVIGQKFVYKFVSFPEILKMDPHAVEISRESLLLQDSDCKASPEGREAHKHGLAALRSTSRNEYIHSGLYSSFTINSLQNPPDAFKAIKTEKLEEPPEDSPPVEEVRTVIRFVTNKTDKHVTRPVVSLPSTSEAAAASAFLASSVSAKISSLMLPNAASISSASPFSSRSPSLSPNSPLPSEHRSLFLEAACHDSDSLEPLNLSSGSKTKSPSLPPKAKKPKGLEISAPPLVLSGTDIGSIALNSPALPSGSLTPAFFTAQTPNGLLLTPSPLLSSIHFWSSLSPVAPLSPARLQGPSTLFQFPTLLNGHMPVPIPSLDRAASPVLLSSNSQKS
In short: as §1

[10] = target: T7, FEV (Homo sapiens, UniProt Q99581 1-238); conditions: protein: recombinant; tags: N-terminal GST; dsDNA, one strand shown
T7 sequence: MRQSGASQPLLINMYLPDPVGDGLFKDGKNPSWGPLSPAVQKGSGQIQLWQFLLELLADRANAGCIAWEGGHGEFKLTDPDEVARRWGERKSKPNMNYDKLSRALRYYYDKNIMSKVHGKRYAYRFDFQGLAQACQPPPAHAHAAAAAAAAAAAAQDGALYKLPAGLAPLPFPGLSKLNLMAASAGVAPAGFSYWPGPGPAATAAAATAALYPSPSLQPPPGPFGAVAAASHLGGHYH
In short: as §1

[11] = target: ETV5 (Homo sapiens, UniProt P41161 1-510); conditions: protein: recombinant; tags: N-terminal GST; dsDNA, one strand shown
In short: as §1

[12] = target: HSF1 (Homo sapiens, UniProt Q00613 1-529); conditions: protein: recombinant; tags: N-terminal GST; chain copies: 3; dsDNA, one strand shown
In short: as §1

[13] = target: T8, SPIC (Homo sapiens, UniProt Q8N5J4 1-248); conditions: protein: recombinant; tags: N-terminal GST; dsDNA, one strand shown
T8 sequence: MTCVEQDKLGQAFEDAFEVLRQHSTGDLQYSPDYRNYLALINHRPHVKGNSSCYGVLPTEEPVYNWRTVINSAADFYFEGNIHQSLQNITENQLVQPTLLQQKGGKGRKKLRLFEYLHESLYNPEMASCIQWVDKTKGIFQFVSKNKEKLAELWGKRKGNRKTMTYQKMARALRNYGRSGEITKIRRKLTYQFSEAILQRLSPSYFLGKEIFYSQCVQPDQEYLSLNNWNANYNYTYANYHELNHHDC
In short: as §1

[14] = target: ELF4 (Homo sapiens, UniProt Q99607 1-663); conditions: protein: recombinant; tags: N-terminal GST; dsDNA, one strand shown
In short: as §1

[15] = target: T9, ELK4 (Homo sapiens, UniProt P28324-2 1-405); conditions: protein: recombinant; tags: N-terminal GST; dsDNA, one strand shown
T9 sequence: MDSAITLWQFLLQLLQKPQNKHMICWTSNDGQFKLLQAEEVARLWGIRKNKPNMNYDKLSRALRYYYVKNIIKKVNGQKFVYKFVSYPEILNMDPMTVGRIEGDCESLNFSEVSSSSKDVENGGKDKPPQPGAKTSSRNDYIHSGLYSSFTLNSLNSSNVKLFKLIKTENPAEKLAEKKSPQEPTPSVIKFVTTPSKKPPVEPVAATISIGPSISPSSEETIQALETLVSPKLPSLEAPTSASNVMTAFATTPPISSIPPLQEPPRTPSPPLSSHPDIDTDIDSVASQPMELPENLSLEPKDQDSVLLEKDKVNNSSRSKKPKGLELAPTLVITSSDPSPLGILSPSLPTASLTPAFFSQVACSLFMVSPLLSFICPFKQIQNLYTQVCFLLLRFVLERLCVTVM
In short: as §1

[16] = target: T10, ETV2 (Homo sapiens, UniProt O00321 1-342); conditions: protein: recombinant; tags: N-terminal GST; dsDNA, one strand shown
T10 sequence: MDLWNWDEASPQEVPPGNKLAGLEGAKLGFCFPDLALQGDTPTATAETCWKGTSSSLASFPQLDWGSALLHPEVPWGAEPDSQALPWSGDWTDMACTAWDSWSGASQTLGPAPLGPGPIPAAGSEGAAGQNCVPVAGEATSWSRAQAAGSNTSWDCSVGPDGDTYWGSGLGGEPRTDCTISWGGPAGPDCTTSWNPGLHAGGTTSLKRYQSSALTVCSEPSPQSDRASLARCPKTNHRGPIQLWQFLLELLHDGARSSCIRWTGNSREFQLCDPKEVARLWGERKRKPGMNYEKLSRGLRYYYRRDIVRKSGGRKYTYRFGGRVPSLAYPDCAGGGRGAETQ
In short: as §1

[17] = target: T11, ELF3 (Homo sapiens, UniProt P78545 1-371); conditions: protein: recombinant; tags: N-terminal GST; dsDNA, one strand shown
T11 sequence: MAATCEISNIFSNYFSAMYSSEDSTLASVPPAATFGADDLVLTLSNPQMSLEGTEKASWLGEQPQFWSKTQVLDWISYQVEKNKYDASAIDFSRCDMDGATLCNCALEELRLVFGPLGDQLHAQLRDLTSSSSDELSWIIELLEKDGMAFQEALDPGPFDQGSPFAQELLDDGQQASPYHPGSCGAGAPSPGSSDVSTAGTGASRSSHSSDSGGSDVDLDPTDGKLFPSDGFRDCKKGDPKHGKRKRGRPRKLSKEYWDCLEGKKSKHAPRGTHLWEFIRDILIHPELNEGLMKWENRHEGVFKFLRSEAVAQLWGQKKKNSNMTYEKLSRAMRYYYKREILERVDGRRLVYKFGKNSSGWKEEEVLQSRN
In short: as §1

[18] = target: CRX (Homo sapiens, UniProt O43186 1-299); conditions: protein: recombinant; tags: N-terminal GST; dsDNA, one strand shown
In short: as §1

[19] = target: ETV1 (Homo sapiens, UniProt P50549 1-477); conditions: protein: recombinant; tags: N-terminal GST; dsDNA, one strand shown
In short: as §1

ELF1, sequence (P32519 whole entry): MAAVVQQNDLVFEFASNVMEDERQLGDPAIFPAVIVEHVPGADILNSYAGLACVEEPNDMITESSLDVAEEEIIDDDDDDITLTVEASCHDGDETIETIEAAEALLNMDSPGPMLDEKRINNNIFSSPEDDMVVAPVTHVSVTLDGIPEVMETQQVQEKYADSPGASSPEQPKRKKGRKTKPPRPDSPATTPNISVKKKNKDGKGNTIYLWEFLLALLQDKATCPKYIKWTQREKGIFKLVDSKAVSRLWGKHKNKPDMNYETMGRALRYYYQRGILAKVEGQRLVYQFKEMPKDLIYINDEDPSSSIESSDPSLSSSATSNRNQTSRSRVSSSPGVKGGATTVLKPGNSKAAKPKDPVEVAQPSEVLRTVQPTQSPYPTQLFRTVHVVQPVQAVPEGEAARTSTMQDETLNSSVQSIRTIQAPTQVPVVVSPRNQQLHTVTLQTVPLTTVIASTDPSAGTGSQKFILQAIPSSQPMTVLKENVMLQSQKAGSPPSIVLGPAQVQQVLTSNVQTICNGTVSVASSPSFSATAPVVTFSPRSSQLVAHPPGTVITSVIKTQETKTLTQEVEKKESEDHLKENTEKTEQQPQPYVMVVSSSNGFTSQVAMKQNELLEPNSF
ELF4, sequence (Q99607 whole entry): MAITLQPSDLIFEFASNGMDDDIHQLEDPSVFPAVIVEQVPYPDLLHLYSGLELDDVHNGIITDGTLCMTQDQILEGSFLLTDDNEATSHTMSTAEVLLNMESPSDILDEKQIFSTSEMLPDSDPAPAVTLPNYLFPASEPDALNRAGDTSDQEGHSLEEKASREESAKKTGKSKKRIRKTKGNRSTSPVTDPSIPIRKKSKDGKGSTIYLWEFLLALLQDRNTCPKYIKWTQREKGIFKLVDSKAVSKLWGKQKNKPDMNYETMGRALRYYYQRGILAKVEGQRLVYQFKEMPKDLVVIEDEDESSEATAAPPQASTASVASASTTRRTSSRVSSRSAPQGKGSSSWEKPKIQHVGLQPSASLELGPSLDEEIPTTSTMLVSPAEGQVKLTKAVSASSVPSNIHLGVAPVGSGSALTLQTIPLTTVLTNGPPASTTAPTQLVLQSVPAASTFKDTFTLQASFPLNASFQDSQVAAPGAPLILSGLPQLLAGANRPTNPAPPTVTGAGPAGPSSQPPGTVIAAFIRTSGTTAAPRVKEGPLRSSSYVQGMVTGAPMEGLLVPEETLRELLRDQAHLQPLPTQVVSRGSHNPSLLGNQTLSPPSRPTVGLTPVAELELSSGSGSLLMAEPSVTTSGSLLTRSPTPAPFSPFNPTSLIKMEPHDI
HSF1, sequence (Q00613 whole entry): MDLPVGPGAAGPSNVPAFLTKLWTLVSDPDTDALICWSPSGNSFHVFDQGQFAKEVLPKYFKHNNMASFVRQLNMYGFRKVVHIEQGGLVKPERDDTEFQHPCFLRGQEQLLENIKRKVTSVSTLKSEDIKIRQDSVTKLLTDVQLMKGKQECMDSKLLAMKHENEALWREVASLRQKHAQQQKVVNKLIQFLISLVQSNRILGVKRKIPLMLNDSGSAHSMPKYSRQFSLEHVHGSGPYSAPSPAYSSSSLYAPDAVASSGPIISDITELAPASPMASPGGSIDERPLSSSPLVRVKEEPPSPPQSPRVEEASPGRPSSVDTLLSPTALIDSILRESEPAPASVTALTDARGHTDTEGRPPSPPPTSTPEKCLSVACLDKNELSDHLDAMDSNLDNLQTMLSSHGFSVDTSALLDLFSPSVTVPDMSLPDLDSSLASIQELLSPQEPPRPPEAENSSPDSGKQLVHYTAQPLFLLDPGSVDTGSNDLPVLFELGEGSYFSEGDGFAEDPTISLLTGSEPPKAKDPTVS
ETV1, sequence (P50549 whole entry): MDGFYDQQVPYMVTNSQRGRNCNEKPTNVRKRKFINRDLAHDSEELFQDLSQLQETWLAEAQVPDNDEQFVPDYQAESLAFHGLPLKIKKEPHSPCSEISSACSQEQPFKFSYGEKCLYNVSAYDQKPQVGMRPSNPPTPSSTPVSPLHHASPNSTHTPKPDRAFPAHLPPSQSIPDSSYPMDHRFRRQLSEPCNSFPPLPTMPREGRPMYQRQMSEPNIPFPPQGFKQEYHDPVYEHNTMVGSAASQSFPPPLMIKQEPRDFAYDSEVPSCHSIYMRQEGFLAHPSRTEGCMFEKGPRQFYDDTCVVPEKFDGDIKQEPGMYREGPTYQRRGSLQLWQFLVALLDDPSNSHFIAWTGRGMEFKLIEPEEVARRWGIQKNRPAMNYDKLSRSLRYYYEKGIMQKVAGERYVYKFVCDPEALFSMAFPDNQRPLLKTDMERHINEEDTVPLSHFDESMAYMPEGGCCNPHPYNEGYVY
CRX, sequence (O43186 whole entry): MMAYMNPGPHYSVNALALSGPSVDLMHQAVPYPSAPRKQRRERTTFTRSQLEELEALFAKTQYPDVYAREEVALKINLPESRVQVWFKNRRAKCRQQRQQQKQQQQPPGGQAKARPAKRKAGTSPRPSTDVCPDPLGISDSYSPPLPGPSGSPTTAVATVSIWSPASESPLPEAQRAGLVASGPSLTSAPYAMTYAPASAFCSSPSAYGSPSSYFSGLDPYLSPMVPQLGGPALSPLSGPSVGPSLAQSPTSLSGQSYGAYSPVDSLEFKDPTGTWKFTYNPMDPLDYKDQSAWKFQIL
SPIB, sequence (Q01892 whole entry): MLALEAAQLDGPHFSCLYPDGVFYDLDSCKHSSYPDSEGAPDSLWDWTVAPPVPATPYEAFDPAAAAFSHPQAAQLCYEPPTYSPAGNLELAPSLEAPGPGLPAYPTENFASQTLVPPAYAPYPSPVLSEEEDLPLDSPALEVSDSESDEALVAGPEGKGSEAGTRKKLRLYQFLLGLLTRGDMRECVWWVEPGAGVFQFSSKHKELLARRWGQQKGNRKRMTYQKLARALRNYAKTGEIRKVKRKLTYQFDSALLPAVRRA
ETV5, sequence (P41161 whole entry): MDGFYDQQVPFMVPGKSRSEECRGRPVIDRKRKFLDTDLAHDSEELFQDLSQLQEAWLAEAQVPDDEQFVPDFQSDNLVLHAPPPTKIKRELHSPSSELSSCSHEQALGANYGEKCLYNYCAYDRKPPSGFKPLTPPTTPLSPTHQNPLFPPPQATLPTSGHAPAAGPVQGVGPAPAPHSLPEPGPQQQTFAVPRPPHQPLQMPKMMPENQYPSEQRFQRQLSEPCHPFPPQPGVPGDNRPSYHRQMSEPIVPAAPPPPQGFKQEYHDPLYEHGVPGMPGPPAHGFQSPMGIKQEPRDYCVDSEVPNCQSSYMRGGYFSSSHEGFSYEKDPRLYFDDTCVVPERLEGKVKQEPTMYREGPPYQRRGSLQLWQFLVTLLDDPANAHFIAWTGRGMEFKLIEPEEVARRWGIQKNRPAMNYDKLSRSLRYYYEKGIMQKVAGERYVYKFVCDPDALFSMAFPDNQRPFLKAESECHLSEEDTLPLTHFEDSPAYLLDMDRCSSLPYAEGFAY

For TTTATG, the binding signal [1] was 1.31 fold enrichment (6-mer frequency, TF over GST control), the binding signal [2] was 1.21 fold enrichment (6-mer frequency, TF over GST control) and the binding signal [3] was 1.4 fold enrichment (6-mer frequency, TF over GST control). For the same sequence, the binding signal [4] was 1.21 fold enrichment (6-mer frequency, TF over GST control), the binding signal [5] was 1.18 fold enrichment (6-mer frequency, TF over GST control) and the binding signal [6] was 1.34 fold enrichment (6-mer frequency, TF over GST control). For the same sequence, the binding signal [7] was 1.34 fold enrichment (6-mer frequency, TF over GST control), the binding signal [8] was 1.29 fold enrichment (6-mer frequency, TF over GST control) and the binding signal [9] was 1.34 fold enrichment (6-mer frequency, TF over GST control). The binding signal [10] was 1.26 fold enrichment (6-mer frequency, TF over GST control), the binding signal [11] was 1.36 fold enrichment (6-mer frequency, TF over GST control) and the binding signal [12] was 1.37 fold enrichment (6-mer frequency, TF over GST control). For the same sequence, the binding signal [13] was 1.5 fold enrichment (6-mer frequency, TF over GST control), the binding signal [14] was 1.21 fold enrichment (6-mer frequency, TF over GST control) and the binding signal [15] was 1.16 fold enrichment (6-mer frequency, TF over GST control). The binding signal [16] was 1.34 fold enrichment (6-mer frequency, TF over GST control), the binding signal [17] was 1.37 fold enrichment (6-mer frequency, TF over GST control) and the binding signal [18] was 1.74 fold enrichment (6-mer frequency, TF over GST control). The binding signal [19] was 1.32 fold enrichment (6-mer frequency, TF over GST control).
